The results in this text go back to PubChem BioAssay.

Activity calls are given as the source filed them.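 The calls were made as follows, unless noted: active = fluorescence slope after compound addition differing from the mean of all screened samples at 99.7% confidence, in either direction; inactive = the rest.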

A short description of assay [1]: inhibitors of TNFa-induced NFkB p65 translocation, primary screen, imaging, HUVEC, MLSMR starter and 10KST1 sets (AID 438;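 active = inhibition above 20% together with a positive visual image hit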;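 also: compound added about 3h40 before a 20 min TNFalpha stimulation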;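 as to inhibition: signal is the nuclear over cytoplasmic p65 intensity ratio per well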). The conditions noted are these: HUVEC TNFa-induced p65 nuclear translocation; cell count: measured here: nuclei count (cytotoxicity indicator), at 2.08 µM; inhibition: at 2 µM, stronger effect = higher value, 0% TNFa-plus-vehicle, 100% no-TNFa wells.
Assay [2] in a line: reduction of polyQ htt aggregates in cells – imaging, exon1htt(103Q)mCFP cells, high-content imaging, primary screen (AID 483;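 active = visual image review flags a hit and inhibition of aggregation exceeds 20%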;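 also: compound exposure lasted 3 days before fixation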;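 as to nuclei count: percent of the per-plate median nuclei count of sample wells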). The conditions noted are these: exon1htt(103Q)mCFP cell line, aggregate imaging, at 2 µM; inhibition of aggregation: stronger effect = higher value; nuclei count: measured here: cell count, toxicity.
A short description of assay [3]: endothelial E-selectin expression blockers – imaging, HUVEC, immunofluorescence, MLSMR starter and 10KST1 sets, primary screen (AID 487;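 active = visually confirmed hit in the image check and inhibition above 20%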;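 as to inhibition: signal is fraction of cell area covered by stained E-selectin grains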;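 as to nuclei count: 100% = median nuclei count of all wells on the same plate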). The settings on record: HUVEC TNFalpha-induced E-selectin immunofluorescence imaging, at 2 µM; inhibition: stronger effect = higher value; nuclei count: measured here: cell number, toxicity.
The target of assay [4] is Voltage-gated potassium channel subunit beta-2 (Rattus norvegicus) (UniProt P62483). The assay can be described thus: inhibitors of rat Kvbeta2 reductase activity – biochemical, NADPH fluorescence, primary screen (AID 622;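 active = fluorescence slope higher than the sample average by over 3 SD, cut at about -0.22 in these data, passing the limit was not always enough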;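 also: slope of raw intensity against log time taken from 70 to 1610 s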). The settings on record: recombinant KvBeta, 4-cyanobenzaldehyde reduction, at 10 µM, stronger effect = higher value.
Assay [5] shares this target. The assay can be described thus: enhancers of rat Kvbeta2 NADPH turnover – biochemical, NADPH fluorescence, primary screen (AID 623;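 active = NADPH fluorescence slope more negative than the mean of all samples by about 3 SD, 99.7% confidence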;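 also: fluorescence intensity change per second fitted from 20 to 320 s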). The settings on record: Recombinant KvBeta, NADPH fluorescence decrease slope, 10 min; at 10 µM; stronger effect = lower value.
Assay [6] concerns the target Alpha-2C adrenergic receptor (Homo sapiens) (UniProt P18825). The assay can be described thus: compounds altering alpha2C-coupled GIRK flux – cell-based, HEK293 alpha2C/GIRK1/2, thallium flux, primary screen (AID 624).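 Also: slope of fluorescence ratio to pre-addition baseline per second over 15 to 24 s.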 The conditions noted are these: thallium flux BTC fluorescence, at 10 µM, actives lie on both sides.
Assay [7] in a line: blockers of RIG-like receptor reporter activation – cell-based, Sendai virus stimulus, luciferase, 10K MLSCN set, TLR/RLR signaling modifier project, primary screen (AID 602276;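 active = inhibition at or above 50% at 10 µM; inactive = inhibition below 50%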;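 also: firefly luciferase from ISG56 promoter only with Renilla not read in this screen; 0% = Sendai virus plus DMSO and 100% = medium plus DMSO without virus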). The conditions noted are these: HEK293 RL24 IRF3 luciferase reporter, at 10 µM, stronger effect = higher value. Background: A reporter such as luciferase makes a cellular process visible.
Assay [8] is described as follows: TLR3 IRF3 reporter activation blockers – cell-based, poly I:C stimulus, luciferase, 10K MLSCN set, primary screen (AID 602277;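 active = inhibition of the reporter signal at or above 50%; inactive = inhibition below 50%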). The settings on record: HEK293-TLR3 RL24 IRF3 luciferase reporter, at 10 µM, stronger effect = higher value.

Chain of Alpha-2C adrenergic receptor (Homo sapiens) (P18825 whole entry, looked up): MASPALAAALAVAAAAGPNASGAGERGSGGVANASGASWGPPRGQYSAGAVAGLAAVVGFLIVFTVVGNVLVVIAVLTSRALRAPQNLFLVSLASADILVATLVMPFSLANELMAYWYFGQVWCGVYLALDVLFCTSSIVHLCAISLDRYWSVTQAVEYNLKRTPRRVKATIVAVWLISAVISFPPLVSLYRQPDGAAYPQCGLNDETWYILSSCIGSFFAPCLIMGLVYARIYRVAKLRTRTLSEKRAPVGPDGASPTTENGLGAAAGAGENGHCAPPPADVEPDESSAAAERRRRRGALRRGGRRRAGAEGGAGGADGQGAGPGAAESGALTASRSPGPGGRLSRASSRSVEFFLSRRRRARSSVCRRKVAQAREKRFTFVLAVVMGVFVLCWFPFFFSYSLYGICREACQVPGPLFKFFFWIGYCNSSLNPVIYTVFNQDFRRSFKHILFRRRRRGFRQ
Chain of Voltage-gated potassium channel subunit beta-2 (Rattus norvegicus) (P62483 whole entry, looked up): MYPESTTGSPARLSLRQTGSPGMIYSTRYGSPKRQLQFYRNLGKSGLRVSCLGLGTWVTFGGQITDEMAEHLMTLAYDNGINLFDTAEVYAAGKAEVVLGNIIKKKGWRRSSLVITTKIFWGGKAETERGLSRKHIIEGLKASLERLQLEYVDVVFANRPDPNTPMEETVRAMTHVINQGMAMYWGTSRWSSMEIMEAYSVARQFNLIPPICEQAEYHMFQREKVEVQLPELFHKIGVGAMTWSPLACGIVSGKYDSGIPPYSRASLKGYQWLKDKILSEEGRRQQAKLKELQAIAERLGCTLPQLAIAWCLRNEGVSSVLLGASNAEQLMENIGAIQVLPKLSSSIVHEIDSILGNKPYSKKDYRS

Usually inhibition stands for the change of the read-out against control, counted positive when it falls. Regarding `CCOC(=O)c1ccccc1NC(=O)c1cc2sccc2n1C`, the cell count in assay [1] was 740. Besides, the inhibition in assay [1] is -42.9% (inactive); in assay [3], -20.5% (inactive); in assay [7], -3.63% (inactive); in assay [8], -15.2% (inactive). In addition, in assay [2], the inhibition of aggregation is 5.5% (inactive). Also, the nuclei count in assay [2] was determined as 107%; in assay [3] it was 101%. In assay [4], the fluorescence slope was -0.483 (inactive). In assay [5], the NADPH fluorescence slope was 1.4e-05 (inactive). For the same compound, the slope in assay [6] was 0.00572 (inactive).
Consider `COc1ccc(CN(C(=O)c2oc3ccccc3c2C)C2CCS(=O)(=O)C2)cc1` (centres undefined), for which the cell count in assay [1] was found to be 592. Further, the inhibition in assay [1] was 1.7% (inactive); in assay [3], -5.9% (inactive); in assay [7], -2.17% (inactive); in assay [8], 8.82% (inactive). The inhibition of aggregation in assay [2] is 7.1% (inactive). Besides, the results for the nuclei count in assay [2] and in assay [3] were 87.3% and 102%, respectively. Besides, in assay [4], the fluorescence slope was -0.444 (inactive). Further, the NADPH fluorescence slope in assay [5] was 2.9e-05 (inactive). Further, the slope in assay [6] was 0.00692 (inactive).
As to `Cc1nnc(NC(=O)CSc2nc3c(c(=O)n2C)SC(C)C3)s1` (centres undefined), in assay [1], the cell count amounted to 734. Also, the inhibition in assay [1] was -4.3% (inactive); in assay [3], -7.8% (inactive); in assay [7] it was 13.8% (inactive); in assay [8], 34.3% (inactive). Besides, in assay [2], the inhibition of aggregation is -22.2% (inactive). Besides, the nuclei count in assay [2] worked out at 98.5%; in assay [3] it was 104%. Moreover, the fluorescence slope in assay [4] is -0.536 (inactive). The NADPH fluorescence slope in assay [5] is -6.2e-05 (inactive). Also, the slope in assay [6] is 0.00476 (inactive).
Turning to `Fc1ccccc1Cn1nnc2c(-n3ccnc3)ncnc21`, the cell count in assay [1] was determined as 573. The inhibition in assay [1] is -1.6% (inactive); in assay [3] it was -55.2% (inactive); in assay [7] it was -9.4% (inactive); in assay [8] it was -13.8% (inactive). For the same compound, the inhibition of aggregation in assay [2] was -7.5% (inactive). The nuclei count in assay [2] amounted to 103%; in assay [3], 106%. For the same compound, the fluorescence slope in assay [4] was -0.519 (inactive). Besides, the NADPH fluorescence slope in assay [5] was 3.6e-05 (inactive). In addition, the slope in assay [6] is 0.00439 (inactive).
On to `CCOc1ccc2c(c1)c1nnc(SCC(=O)N3CCC(C)CC3)nc1n2C`, for which the cell count in assay [1] is 432. Also, the inhibition in assay [1] is -0.2% (inactive); in assay [3], -30.2% (inactive); in assay [7] it was -10.6% (inactive); in assay [8] it was -29.5% (inactive). Besides, the inhibition of aggregation in assay [2] was 0.1% (inactive). For the same compound, the figures for the nuclei count in assay [2] and in assay [3] were 99.9% and 114%, respectively. The fluorescence slope in assay [4] was -0.326 (inactive). The NADPH fluorescence slope in assay [5] was -5.2e-05 (inactive). The slope in assay [6] was 0.00371 (inactive).
As to `Cc1nnc(SCC(=O)N2CC(=O)Nc3ccccc32)n1-c1ccccc1`, the cell count in assay [1] was found to be 502. The inhibition in assay [1] is -4.7% (inactive); in assay [3] it was -190% (inactive); in assay [7] it was 19.7% (inactive); in assay [8], 22.4% (inactive). Besides, the inhibition of aggregation in assay [2] was -14.7% (inactive). Moreover, the nuclei count in assay [2] turned out to be 102%; in assay [3] it was 134%. Further, in assay [4], the fluorescence slope is -0.483 (inactive). Moreover, the NADPH fluorescence slope in assay [5] is -3.9e-05 (inactive). Further, the slope in assay [6] was 0.00543 (inactive).
As for `C=CCSC1=C(C#N)C(c2ccccc2)CC(=O)N1` (centres undefined), in assay [1], the cell count is 486. The inhibition was -1.6% (inactive) in assay [1], -112% (inactive) in assay [3], 6.68% (inactive) in assay [7] and 8.17% (inactive) in assay [8]. For the same compound, in assay [2], the inhibition of aggregation was 1.6% (inactive). Besides, the nuclei count in assay [2] was determined as 101%; in assay [3] it was 104%. In addition, the fluorescence slope in assay [4] is -0.527 (inactive). Also, in assay [5], the NADPH fluorescence slope was 8.1e-07 (inactive). In addition, in assay [6], the slope is 0.00534 (inactive).
Take `CCOC(=O)c1ccc(NC(=O)Nc2ccn(C)n2)cc1`: in assay [1], the cell count came out at 354. In addition, the inhibition in assay [1] was 8.8% (inactive); in assay [3], -23.7% (inactive); in assay [7], -16.4% (inactive); in assay [8], -66.8% (inactive). Moreover, the inhibition of aggregation in assay [2] is 11.9% (inactive). Moreover, the nuclei count in assay [2] is 110%; in assay [3], 100%. The fluorescence slope in assay [4] was -0.383 (inactive). Further, the NADPH fluorescence slope in assay [5] was -2.9e-05 (inactive). In addition, the slope in assay [6] was 0.00615 (inactive).
With `c1ccc(-c2noc(C3CCCCC3)n2)nc1`, the cell count in assay [1] came to 665. The inhibition in assay [1] is -44.9% (inactive); in assay [3] it was -29.2% (inactive); in assay [7] it was -1.58% (inactive); in assay [8] it was -68.3% (inactive). Further, the inhibition of aggregation in assay [2] is -13.4% (inactive). The nuclei count in assay [2] amounted to 97.5%; in assay [3] it was 110%. The fluorescence slope in assay [4] is -0.52 (inactive). Besides, the NADPH fluorescence slope in assay [5] was -2.4e-05 (inactive). In addition, in assay [6], the slope was 0.00485 (inactive).
In the case of `CCCOC(=O)C1C2C=CC3(CN(c4cccc(Cl)c4)C(=O)C13)O2` (centres undefined), the cell count in assay [1] was 743. The inhibition is -5.5% (inactive) in assay [1], -55.3% (inactive) in assay [3], 12.8% (inactive) in assay [7] and 28.1% (inactive) in assay [8]. The inhibition of aggregation in assay [2] was -3.6% (inactive). Further, the figures for the nuclei count in assay [2] and in assay [3] were 95.4% and 116%, respectively. For the same compound, in assay [4], the fluorescence slope was -0.491 (inactive). Besides, the NADPH fluorescence slope in assay [5] was 1.7e-05 (inactive). In assay [6], the slope was 0.00748 (inactive).
With `CCCC(=O)N(c1ccc2oc(=O)sc2c1)S(=O)(=O)c1ccccc1`, the cell count in assay [1] worked out at 318. Moreover, the inhibition in assay [1] was 3.5% (inactive); in assay [3], -45.1% (inactive); in assay [7] it was 14.8% (inactive); in assay [8], 17.5% (inactive). Further, in assay [2], the inhibition of aggregation is -12.8% (inactive). Besides, the nuclei count in assay [2] is 104%; in assay [3], 80%. In assay [4], the fluorescence slope was -0.61 (inactive). In addition, in assay [5], the NADPH fluorescence slope was -2.4e-05 (inactive). Moreover, the slope in assay [6] was 0.00625 (inactive).
On to `Cc1cc(C(=O)Nc2cccnc2)no1`, for which the cell count in assay [1] amounted to 543. For the same compound, the inhibition in assay [1] was -10.1% (inactive); in assay [3], -133% (inactive); in assay [7] it was -17% (inactive); in assay [8], -20.9% (inactive). Moreover, the inhibition of aggregation in assay [2] was -9.5% (inactive). The nuclei count in assay [2] is 116%; in assay [3] it was 112%. In addition, the fluorescence slope in assay [4] is -0.35 (inactive). In addition, the NADPH fluorescence slope in assay [5] was -5.2e-05 (inactive). Also, the slope in assay [6] is 0.0058 (inactive).
Take `CC(C)N(C(=O)CSc1nnc(NC(=O)C2CCC2)s1)C(C)C`: the cell count in assay [1] stood at 599. Moreover, the inhibition was -0.6% (inactive) in assay [1], -108% (inactive) in assay [3], 17.8% (inactive) in assay [7] and 25.1% (inactive) in assay [8]. The inhibition of aggregation in assay [2] was -7.3% (inactive). Besides, the nuclei count in assay [2] was 86.3%; in assay [3], 110%. In addition, the fluorescence slope in assay [4] was -0.466 (inactive). The NADPH fluorescence slope in assay [5] is 2.4e-05 (inactive). Moreover, in assay [6], the slope was 0.00479 (inactive).
Consider `O=c1ccc(S(=O)(=O)N2CCC(Cc3ccccc3)CC2)c[nH]1`, for which the cell count in assay [1] came to 451. Further, the inhibition in assay [1] is 0% (inactive); in assay [3], -15.8% (inactive); in assay [7], 11.4% (inactive); in assay [8], 31.9% (inactive). For the same compound, the inhibition of aggregation in assay [2] was -8.8% (inactive). Also, the nuclei count in assay [2] was determined as 103%; in assay [3] it was 111%. Besides, the fluorescence slope in assay [4] is -0.369 (inactive). The NADPH fluorescence slope in assay [5] was -5e-05 (inactive). The slope in assay [6] was 0.00726 (inactive).
